Test results from article PMC3795721, “Screening for Protein-DNA Interactions by Automatable DNA-Protein Interaction ELISA”.

Target: AT4G31550 (Arabidopsis thaliana, UniProt Q9SV15 228-325)
Assay: DPI-ELISA; DPI-ELISA, streptavidin 384-well plate, 1-2 pmol biotinylated dsDNA per well, crude native E. coli extract, anti-His detection; buffer as in Brand et al. [46],; high values mean tight binding
Conditions: tags: C-terminal His (pET-DEST42); label: 5' biotin on forward strand; dsDNA, one strand shown

Chain of AT4G31550 (Q9SV15 228-325): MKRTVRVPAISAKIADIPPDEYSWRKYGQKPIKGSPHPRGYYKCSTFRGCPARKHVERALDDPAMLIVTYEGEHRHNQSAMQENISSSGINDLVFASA

Sequence | binding signal
AAAAAATGTATTCGTGTCCACTCCATAAAA | 0.53 ± 0.0707 absorbance
AAAAAACCCGGTTGGAGAAAATAATTAAAA | 0.55 ± 0.127 absorbance
AAAAAACCTACGATGGTTCTGATCTTAAAA | 0.655 ± 0.12 absorbance
AAAAAAGTTATTATACCTGATCTCGCAAAA | 1 ± 0.778 absorbance
AAAAAATCGCGTCCGTGCTCAATCCAAAAA | 0.48 ± 0.0566 absorbance
AAAAAATTAGTCCTGATTCAATCTTCAAAA | 0.755 ± 0.106 absorbance
AAAAAACATGTCGCACCTGTACTAACAAAA | 0.66 ± 0.127 absorbance
AAAAAACCCGCCGTCGTGATTATCACAAAA | 0.73 ± 0.0707 absorbance
AAAAAAGTCTAAGGACTTATAGCTGTAAAA | 1.65 ± 0.608 absorbance
AAAAAATTACTATTACACACTTGGGGAAAA | 0.6 ± 0.127 absorbance
AAAAAAGTTGCCGACGATTGCGGGTTAAAA | 0.735 ± 0.163 absorbance
AAAAAAATCTTTGCGTCGAGATTCTTAAAA | 0.59 ± 0.0707 absorbance
AAAAAATAATTACAAGTCGGCTCCACAAAA | 0.69 ± 0.0707 absorbance
AAAAAATTTCTATTTCATCTTTGCCCAAAA | 0.72 ± 0.156 absorbance
AAAAAAACGGGTTGTGAATGTGGAAGAAAA | 0.575 ± 0.148 absorbance
AAAAAATATCGGGCACGGTCTTGTCTAAAA | 0.585 ± 0.0495 absorbance
AAAAAAGGGTATACTCGCAGCCCCTAAAAA | 0.51 ± 0.0849 absorbance
AAAAAAAACAAAACCTCCTAATAGCGAAAA | 0.42 ± 0.113 absorbance
AAAAAAAAGTGCCAACGTTCAAGAAAAA | 0.38 ± 0.099 absorbance

Sequence | binding signal
AAAAAAGTCTAGTCGTAAAAA | 0.595 ± 0.0778 absorbance
AAAAAACTTCCCTCCTTGTCCTCCCCAAAA | 0.66 ± 0.113 absorbance
AAAAAATAAACGTGTTCATACTTAGTAAAA | 0.61 ± 0.0707 absorbance
AAAAAACGTATTGATGTCTATTTCAAAAAA | 0.575 ± 0.0919 absorbance
AAAAAATAGACCCTGACCCACCATTGAAAA | 0.71 ± 0.113 absorbance
AAAAAATGTCTTCTTACACCCTCTAGAAAA | 0.68 ± 0.0707 absorbance
AAAAAATCTTCACCTCACTTCGGTTTAAAA | 0.67 ± 0.0566 absorbance
AAAAAACATCGCTGTCGTTGACGTTGAAAA | 3.48 ± 0.474 absorbance
AAAAAATTTGGTCTTCGTCCTCGCTTAAAA | 0.9 ± 0.0707 absorbance
AAAAAACGTTGAACCTGGGCCTCAACAAAA | 1.39 ± 0.191 absorbance
AAAAAATTGCACCTGATACTAGGGTTAAAA | 0.655 ± 0.148 absorbance
AAAAAATTTCTCCTTCTTTGTTCTTCAAAA | 0.66 ± 0.141 absorbance
AAAAAACTCCCTCTCCTCTGTCTTCCAAAA | 0.635 ± 0.106 absorbance
AAAAAAATTTTTAGTTTTAATTTTGGAAAA | 0.615 ± 0.106 absorbance
AAAAAATTCAAAATGATCACTACGGGAAAA | 0.545 ± 0.0778 absorbance
AAAAAATTTTGTGGTGTTTCGCCACCAAAA | 0.715 ± 0.0495 absorbance
AAAAAAGTCATTATAACCCAAACTCTAAAA | 0.5 ± 0.113 absorbance
AAAAAAGCGGTAGATGCGCAACTGTGAAAA | 0.6 ± 0.127 absorbance
AAAAAACTTCTAGTTTATGCTTCCGTAAAA | 0.69 ± 0.141 absorbance
